# Data: publication PMC7862700, “An all-to-all approach to the identification of sequence-specific readers for epigenetic DNA modifications on cytosine”
# Tests used:
# Assay in all cases: DAPPL (digital affinity profiling via proximity ligation, sequencing); 10 mM Tris-HCl pH 7.5, 50 mM NaCl, 1 mM DTT, 4% glycerol, room temperature, 30 min; GST-TFs on glutathione beads, 16-mer random dsDNA library, 0.1% formaldehyde crosslink after washing; high values mean tight binding
# Conditions in all cases: protein: recombinant; tags: N-terminal GST; dsDNA, one strand shown
# FEV = target: T1, FEV (Homo sapiens, UniProt Q99581 1-238)
# T1 sequence: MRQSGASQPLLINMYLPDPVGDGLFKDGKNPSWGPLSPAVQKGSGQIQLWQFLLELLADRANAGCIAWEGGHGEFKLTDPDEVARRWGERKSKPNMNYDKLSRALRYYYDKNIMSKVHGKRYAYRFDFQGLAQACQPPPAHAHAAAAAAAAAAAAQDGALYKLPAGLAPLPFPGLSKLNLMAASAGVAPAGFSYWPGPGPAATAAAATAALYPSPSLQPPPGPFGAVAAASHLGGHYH
# Outline: (§1)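 GST fusions of human transcription factors were expressed in yeast and captured with glutathione beads. Once given DNA barcodes and pooled alongside a tag-only sample, they were incubated for 30 min at room temperature with 200 nmole of a random double-stranded 16-mer DNA library in Tris/NaCl/DTT/glycerol buffer, then washed, crosslinked (0.1% formaldehyde), proximity-ligated, PCR-amplified and sequenced on an Illumina NextSeq500. The binding signal of each hexamer is its read frequency for a factor divided by its frequency for the tag-only sample.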
# ETV5 = ETV5 (Homo sapiens, UniProt P41161 1-510)
# Outline: as §1
# SPIC = target: T2, SPIC (Homo sapiens, UniProt Q8N5J4 1-248)
# T2 sequence: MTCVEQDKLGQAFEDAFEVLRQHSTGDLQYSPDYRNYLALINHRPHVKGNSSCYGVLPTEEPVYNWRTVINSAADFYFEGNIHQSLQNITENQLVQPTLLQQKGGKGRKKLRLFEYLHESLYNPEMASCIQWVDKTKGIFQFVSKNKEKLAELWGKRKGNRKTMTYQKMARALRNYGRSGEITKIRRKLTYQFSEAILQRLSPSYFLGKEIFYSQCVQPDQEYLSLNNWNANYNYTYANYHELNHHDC
# Outline: as §1
# ELF4 = ELF4 (Homo sapiens, UniProt Q99607 1-663)
# Outline: as §1
# ELK4 = target: T3, ELK4 (Homo sapiens, UniProt P28324-2 1-405)
# T3 sequence: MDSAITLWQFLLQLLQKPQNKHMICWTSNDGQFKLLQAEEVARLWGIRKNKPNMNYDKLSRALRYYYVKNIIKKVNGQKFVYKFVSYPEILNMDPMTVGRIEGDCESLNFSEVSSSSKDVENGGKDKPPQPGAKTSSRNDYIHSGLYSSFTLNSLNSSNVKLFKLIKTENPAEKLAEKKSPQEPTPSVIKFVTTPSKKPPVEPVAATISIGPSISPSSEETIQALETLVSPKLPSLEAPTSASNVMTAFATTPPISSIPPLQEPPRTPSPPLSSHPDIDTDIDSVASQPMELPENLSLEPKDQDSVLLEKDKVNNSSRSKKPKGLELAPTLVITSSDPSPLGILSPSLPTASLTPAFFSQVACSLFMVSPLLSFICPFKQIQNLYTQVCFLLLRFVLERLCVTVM
# Outline: as §1
# ETV2 = target: T4, ETV2 (Homo sapiens, UniProt O00321 1-342)
# T4 sequence: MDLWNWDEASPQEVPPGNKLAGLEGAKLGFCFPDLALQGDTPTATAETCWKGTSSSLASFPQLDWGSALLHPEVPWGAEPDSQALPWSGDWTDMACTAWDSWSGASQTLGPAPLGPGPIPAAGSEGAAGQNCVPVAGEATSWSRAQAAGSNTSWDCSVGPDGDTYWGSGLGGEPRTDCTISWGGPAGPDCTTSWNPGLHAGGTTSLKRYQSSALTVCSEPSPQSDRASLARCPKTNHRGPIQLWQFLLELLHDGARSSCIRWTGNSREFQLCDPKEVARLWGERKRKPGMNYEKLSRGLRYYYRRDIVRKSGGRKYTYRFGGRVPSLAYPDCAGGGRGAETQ
# Outline: as §1
# ELF3 = target: T5, ELF3 (Homo sapiens, UniProt P78545 1-371)
# T5 sequence: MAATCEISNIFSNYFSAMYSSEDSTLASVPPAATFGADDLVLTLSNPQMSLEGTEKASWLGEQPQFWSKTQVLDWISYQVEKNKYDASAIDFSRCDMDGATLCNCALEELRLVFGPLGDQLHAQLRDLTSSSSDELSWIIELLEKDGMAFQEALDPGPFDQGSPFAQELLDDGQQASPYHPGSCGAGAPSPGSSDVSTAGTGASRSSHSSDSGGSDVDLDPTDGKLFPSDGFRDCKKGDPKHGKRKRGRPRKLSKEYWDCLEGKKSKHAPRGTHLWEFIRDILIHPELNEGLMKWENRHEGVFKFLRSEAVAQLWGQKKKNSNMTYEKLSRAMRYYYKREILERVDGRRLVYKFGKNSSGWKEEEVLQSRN
# Outline: as §1
# ETV1 = ETV1 (Homo sapiens, UniProt P50549 1-477)
# Outline: as §1
# ERF = target: T6, ERF (Homo sapiens, UniProt P50548 1-548)
# T6 sequence: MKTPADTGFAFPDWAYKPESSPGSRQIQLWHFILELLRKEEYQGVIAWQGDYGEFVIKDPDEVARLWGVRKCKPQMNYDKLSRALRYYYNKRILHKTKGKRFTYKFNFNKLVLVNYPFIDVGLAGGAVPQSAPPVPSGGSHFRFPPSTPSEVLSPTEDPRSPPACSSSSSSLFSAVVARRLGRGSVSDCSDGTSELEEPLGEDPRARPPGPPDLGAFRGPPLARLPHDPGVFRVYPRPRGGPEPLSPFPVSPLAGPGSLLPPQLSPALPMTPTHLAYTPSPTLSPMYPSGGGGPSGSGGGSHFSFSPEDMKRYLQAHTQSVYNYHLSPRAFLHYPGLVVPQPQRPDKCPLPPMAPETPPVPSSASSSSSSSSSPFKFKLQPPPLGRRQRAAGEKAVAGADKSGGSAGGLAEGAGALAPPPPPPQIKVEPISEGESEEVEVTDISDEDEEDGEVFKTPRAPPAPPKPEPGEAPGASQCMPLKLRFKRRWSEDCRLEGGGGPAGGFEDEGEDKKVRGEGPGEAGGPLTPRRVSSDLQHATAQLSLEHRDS
# Outline: as §1
# ETV3L = target: T7, ETV3L (Homo sapiens, UniProt Q6ZN32 1-361)
# T7 sequence: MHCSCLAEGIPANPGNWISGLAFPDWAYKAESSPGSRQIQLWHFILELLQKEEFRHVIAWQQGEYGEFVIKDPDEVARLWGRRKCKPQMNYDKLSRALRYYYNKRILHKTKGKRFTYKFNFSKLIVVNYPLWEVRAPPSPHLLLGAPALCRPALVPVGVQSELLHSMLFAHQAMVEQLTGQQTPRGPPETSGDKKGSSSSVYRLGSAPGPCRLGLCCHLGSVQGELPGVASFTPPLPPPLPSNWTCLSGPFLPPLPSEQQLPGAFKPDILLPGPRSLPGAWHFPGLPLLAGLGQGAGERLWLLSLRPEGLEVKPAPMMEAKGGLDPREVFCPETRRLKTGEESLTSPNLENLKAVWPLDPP
# Outline: as §1
# ETS2 = target: T8, ETS2 (Homo sapiens, UniProt P15036 1-469)
# T8 sequence: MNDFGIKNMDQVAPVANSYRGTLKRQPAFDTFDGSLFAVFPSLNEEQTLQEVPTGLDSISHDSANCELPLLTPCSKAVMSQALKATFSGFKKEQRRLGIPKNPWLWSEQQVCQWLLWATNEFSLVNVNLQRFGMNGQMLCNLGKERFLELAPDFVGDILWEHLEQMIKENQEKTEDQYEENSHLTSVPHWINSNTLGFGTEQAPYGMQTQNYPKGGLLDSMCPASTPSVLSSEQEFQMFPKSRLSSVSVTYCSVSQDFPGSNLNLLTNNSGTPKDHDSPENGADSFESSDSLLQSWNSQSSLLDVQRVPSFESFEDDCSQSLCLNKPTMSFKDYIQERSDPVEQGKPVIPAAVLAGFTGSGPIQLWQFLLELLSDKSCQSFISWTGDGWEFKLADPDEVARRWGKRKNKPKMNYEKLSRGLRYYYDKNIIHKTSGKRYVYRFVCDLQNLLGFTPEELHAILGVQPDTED
# Outline: as §1
# SPDEF = target: T9, SPDEF (Homo sapiens, UniProt O95238 1-335)
# T9 sequence: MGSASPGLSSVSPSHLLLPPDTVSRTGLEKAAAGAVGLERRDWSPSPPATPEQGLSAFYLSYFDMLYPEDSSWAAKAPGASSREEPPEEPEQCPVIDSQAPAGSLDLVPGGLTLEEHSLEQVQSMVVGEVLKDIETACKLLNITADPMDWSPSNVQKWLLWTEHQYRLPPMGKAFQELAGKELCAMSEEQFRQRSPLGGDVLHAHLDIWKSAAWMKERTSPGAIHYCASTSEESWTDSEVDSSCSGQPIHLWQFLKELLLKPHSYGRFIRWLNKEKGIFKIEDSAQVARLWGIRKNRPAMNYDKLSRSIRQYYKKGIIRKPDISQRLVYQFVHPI
# Outline: as §1
# ETV7 = target: T10, ETV7 (Homo sapiens, UniProt Q9Y603 1-341)
# T10 sequence: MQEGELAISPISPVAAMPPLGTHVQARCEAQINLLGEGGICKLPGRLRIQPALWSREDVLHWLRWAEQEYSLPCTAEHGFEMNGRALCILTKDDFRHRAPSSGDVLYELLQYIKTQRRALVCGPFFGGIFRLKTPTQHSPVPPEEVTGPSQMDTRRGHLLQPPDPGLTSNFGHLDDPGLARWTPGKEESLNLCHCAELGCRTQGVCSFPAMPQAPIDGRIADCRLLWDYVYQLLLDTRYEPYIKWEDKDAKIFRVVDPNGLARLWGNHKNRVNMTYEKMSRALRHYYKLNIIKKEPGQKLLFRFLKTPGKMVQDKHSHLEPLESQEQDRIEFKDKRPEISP
# Outline: as §1
# ELF5 = target: T11, ELF5 (Homo sapiens, UniProt Q9UKW6-2 1-255)
# T11 sequence: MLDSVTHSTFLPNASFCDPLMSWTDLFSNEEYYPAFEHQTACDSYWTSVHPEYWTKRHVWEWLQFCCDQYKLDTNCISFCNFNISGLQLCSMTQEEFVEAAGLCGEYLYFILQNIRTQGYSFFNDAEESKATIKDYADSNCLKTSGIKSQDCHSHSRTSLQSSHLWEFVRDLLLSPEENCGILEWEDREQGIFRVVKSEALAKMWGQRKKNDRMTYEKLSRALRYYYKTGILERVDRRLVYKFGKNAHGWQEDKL
# Outline: as §1
# ETV3 = target: T12, ETV3 (Homo sapiens, UniProt P41162-2 1-143)
# T12 sequence: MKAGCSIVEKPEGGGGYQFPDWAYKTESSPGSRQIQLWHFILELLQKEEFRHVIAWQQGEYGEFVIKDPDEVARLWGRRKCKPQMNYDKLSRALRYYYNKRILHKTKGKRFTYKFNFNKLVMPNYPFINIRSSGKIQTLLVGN
# Outline: as §1
# ETV6 = ETV6 (Homo sapiens, UniProt P41212 1-452)
# Outline: as §1
# Sequence of ETV6 (P41212 whole entry): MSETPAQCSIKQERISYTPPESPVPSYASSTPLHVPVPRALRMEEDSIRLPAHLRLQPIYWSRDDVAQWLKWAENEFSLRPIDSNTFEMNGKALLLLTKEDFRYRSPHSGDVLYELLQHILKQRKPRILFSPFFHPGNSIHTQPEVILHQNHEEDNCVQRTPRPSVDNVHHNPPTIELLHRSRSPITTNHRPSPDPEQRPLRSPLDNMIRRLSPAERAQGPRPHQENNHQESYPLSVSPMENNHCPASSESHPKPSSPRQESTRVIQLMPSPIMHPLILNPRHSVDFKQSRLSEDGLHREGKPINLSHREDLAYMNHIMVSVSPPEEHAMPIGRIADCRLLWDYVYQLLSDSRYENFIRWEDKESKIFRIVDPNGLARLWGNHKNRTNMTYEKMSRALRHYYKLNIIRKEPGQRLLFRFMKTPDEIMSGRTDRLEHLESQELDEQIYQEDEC
# Sequence of ELF4 (Q99607 whole entry): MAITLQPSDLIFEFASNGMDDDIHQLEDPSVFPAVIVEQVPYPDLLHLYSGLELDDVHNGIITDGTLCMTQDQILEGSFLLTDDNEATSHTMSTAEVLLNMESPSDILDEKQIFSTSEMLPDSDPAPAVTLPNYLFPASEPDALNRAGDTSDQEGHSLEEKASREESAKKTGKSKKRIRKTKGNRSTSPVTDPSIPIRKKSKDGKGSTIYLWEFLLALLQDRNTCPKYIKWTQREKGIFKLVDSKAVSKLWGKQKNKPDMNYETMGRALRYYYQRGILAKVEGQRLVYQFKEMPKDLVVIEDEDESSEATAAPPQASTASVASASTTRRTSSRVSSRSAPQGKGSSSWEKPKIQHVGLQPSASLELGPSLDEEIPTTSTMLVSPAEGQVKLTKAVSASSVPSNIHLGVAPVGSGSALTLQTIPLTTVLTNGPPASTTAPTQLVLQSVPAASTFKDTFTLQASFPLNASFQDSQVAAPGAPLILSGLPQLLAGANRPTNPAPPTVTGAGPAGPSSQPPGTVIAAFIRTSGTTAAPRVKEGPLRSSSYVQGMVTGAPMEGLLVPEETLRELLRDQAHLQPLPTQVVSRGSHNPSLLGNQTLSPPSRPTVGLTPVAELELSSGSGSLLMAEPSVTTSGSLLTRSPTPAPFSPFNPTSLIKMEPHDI
# Sequence of ETV5 (P41161 whole entry): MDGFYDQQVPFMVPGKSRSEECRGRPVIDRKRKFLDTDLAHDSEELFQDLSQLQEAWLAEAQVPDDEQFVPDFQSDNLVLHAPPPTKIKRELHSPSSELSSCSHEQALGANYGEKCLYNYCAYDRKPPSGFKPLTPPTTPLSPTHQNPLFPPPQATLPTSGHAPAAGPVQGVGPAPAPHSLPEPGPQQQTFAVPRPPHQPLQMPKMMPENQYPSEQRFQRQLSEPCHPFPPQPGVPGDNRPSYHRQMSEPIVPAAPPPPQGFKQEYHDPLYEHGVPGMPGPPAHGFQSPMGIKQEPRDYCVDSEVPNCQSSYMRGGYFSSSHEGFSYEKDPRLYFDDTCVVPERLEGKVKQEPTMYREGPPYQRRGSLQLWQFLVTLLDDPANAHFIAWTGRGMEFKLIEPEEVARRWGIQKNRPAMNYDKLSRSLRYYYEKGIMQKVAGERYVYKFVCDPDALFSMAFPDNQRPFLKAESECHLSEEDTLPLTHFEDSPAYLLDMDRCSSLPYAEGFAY
# Sequence of ETV1 (P50549 whole entry): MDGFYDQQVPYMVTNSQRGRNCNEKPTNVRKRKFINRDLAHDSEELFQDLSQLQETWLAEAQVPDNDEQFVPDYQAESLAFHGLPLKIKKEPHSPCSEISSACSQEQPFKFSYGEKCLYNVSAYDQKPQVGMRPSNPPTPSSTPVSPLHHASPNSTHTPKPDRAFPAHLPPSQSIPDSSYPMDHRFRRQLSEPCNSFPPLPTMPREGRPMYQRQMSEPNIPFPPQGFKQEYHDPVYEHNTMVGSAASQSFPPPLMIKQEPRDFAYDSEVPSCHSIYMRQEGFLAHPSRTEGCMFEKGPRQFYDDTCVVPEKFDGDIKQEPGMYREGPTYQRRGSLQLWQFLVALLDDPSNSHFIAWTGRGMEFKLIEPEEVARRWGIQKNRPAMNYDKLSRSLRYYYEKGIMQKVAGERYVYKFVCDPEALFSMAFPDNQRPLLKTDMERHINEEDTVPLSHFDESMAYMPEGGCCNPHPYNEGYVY
sequence,measurement,setting,value
CCCATC,binding signal,FEV,"1.06 fold enrichment (6-mer frequency, TF over GST control)"
same,binding signal,ETV5,"1.16 fold enrichment (6-mer frequency, TF over GST control)"
same,binding signal,SPIC,"1.27 fold enrichment (6-mer frequency, TF over GST control)"
same,binding signal,ELF4,"1.17 fold enrichment (6-mer frequency, TF over GST control)"
same,binding signal,ELK4,"1.3 fold enrichment (6-mer frequency, TF over GST control)"
same,binding signal,ETV2,"1.04 fold enrichment (6-mer frequency, TF over GST control)"
same,binding signal,ELF3,"1.09 fold enrichment (6-mer frequency, TF over GST control)"
same,binding signal,ETV1,"1.18 fold enrichment (6-mer frequency, TF over GST control)"
same,binding signal,ERF,"1.25 fold enrichment (6-mer frequency, TF over GST control)"
same,binding signal,ETV3L,"1.15 fold enrichment (6-mer frequency, TF over GST control)"
same,binding signal,ETS2,"1.22 fold enrichment (6-mer frequency, TF over GST control)"
same,binding signal,SPDEF,"1.07 fold enrichment (6-mer frequency, TF over GST control)"
same,binding signal,ETV7,"1.08 fold enrichment (6-mer frequency, TF over GST control)"
same,binding signal,ELF5,"1.21 fold enrichment (6-mer frequency, TF over GST control)"
same,binding signal,ETV3,"1.14 fold enrichment (6-mer frequency, TF over GST control)"
same,binding signal,ETV6,"1.1 fold enrichment (6-mer frequency, TF over GST control)"
TGACGC,binding signal,FEV,"1.13 fold enrichment (6-mer frequency, TF over GST control)"
same,binding signal,ETV5,"1.28 fold enrichment (6-mer frequency, TF over GST control)"
same,binding signal,SPIC,"1.18 fold enrichment (6-mer frequency, TF over GST control)"
same,binding signal,ELF4,"1.37 fold enrichment (6-mer frequency, TF over GST control)"
same,binding signal,ELK4,"1.3 fold enrichment (6-mer frequency, TF over GST control)"
same,binding signal,ETV2,"1.18 fold enrichment (6-mer frequency, TF over GST control)"
same,binding signal,ELF3,"1.11 fold enrichment (6-mer frequency, TF over GST control)"
same,binding signal,ETV1,"1.07 fold enrichment (6-mer frequency, TF over GST control)"
same,binding signal,ERF,"1.34 fold enrichment (6-mer frequency, TF over GST control)"
same,binding signal,ETV3L,"1.24 fold enrichment (6-mer frequency, TF over GST control)"
same,binding signal,ETS2,"1.12 fold enrichment (6-mer frequency, TF over GST control)"
same,binding signal,SPDEF,"1.13 fold enrichment (6-mer frequency, TF over GST control)"
same,binding signal,ETV7,"1.13 fold enrichment (6-mer frequency, TF over GST control)"
same,binding signal,ELF5,"1.19 fold enrichment (6-mer frequency, TF over GST control)"
same,binding signal,ETV3,"1.15 fold enrichment (6-mer frequency, TF over GST control)"
same,binding signal,ETV6,"1.19 fold enrichment (6-mer frequency, TF over GST control)"
